# Sfp PPTase inh = Sfp phosphopantetheinyl transferase inhibition | Q9F4F7 | actives 3.5% (n = 310,000) | AID 1490 | Potency, µM, for the others: largest response in the series, negative = inhibition, actives largely listed as inhibitors | Biochemical Sfp PPTase activity, qHTS;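 also: the enzyme is Sfp with the accession as filed and its product quenches rhodamine fluorescence; 0% = enzyme reaction without inhibitor and -100% = no enzyme wells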
#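 After 15 min at room temperature with compound, 15 nM Sfp received 5 uM rhodamine-CoA plus 12.5 uM BHQ-2-ybbR (50 mM Hepes pH 7.6, 10 mM MgCl2). Rate came from the fluorescence difference over 30 min, ex 525/em 598 nm.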
# G9a block = inhibitors of human histone lysine methyltransferase G9a. actives 8.8% (n = 350,000). Potency, µM (top dose mostly 102 µM), inactives show top-dose activity, negative = inhibition, actives largely listed as inhibitors. Q96KQ7. G9a H3K9 monomethylation, AlphaScreen, 2 h; also: % is scaled to controls: 0 for no effect and ±100 for the full control effect; nearly all actives have a fitted effect of over 75% in size
#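 Methyltransferase reactions run at room temperature for 2 h (20 nM enzyme, 500 nM biotin-H3K9 peptide, 20 uM SAM) after a 15 min compound preincubation; product detected by AlphaScreen beads and anti-H3K9me1 antibody.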
# Glioma ERSR ind = inducers of ER stress response in human glioma cells | Potency, µM, without a hit: top-dose activation, actives largely listed as activators | U87-MG GRP78 promoter luciferase reporter, 16 h | actives 0.02% (n = 420,000); also: series mostly up to about 76 µM; % of control where 0% means no effect; nearly all actives have a fitted effect of over 35% in size
#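 Stably transfected U87-MG glioma cells carrying a GRP78-based luciferase sensor; 16 h compound incubation. Luminescence end-point read 10 min after Bright-Glo addition at room temperature.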
# VDR inh = inhibitors of human vitamin D receptor. P11473. actives 0.93% (n = 400,000). VDR-SRC2-3 peptide fluorescence polarization, 2 h. AID 504847. Potency, µM, without a hit: max response, negative = inhibition, most hits filed as inhibitors; also: % is scaled to controls: 0 for no effect and ±100 for the full control effect
# Target sequence (P11473 whole entry, looked up): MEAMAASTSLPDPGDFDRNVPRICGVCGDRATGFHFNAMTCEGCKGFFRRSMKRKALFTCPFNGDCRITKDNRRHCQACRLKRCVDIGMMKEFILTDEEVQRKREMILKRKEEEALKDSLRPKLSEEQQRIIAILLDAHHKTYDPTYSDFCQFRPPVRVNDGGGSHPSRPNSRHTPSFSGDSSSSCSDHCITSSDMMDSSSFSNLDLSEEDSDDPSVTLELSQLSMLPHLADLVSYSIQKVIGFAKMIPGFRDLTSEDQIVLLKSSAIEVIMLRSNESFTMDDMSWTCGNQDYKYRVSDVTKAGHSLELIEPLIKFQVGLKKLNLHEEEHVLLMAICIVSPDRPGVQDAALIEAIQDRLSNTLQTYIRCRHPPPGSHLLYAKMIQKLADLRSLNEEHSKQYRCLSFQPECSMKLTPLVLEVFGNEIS
#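 Inhibition of the VDR/SRC2-3 peptide interaction is quantified by fluorescence polarization. Compounds (23 nl, pintool) incubate with the reagents for 2 hours at ambient room temperature.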
# 12-LOX inh = blocks human arachidonate 12S-lipoxygenase | AID 1671190 | purified 12hLO, xylenol orange hydroperoxide absorbance | actives 1.1% (n = 580,000) | P18054 | Potency, µM (series often up to 108 µM), for inactives: at the highest dose activity change, negative = inhibition, usual class: inhibitors; also: % is scaled to controls: 0 for no effect and ±100 for the full control effect
#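 Hydroperoxide product was detected by ferrous iron/xylenol orange as the 573 to 405 nm absorbance ratio. Arachidonic acid at 40 uM (final) was turned over for 30 min at room temperature by 150 nM human 12hLO, pH 7.0 Hepes buffer, after 15 min compound preincubation.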
# * hit, by the source's call; ? = inconclusive; . = no result given; ! = not confirmed by another sample; [ ] = remark or other dose. This excerpt belongs to a sample that is enriched for hits. Calls follow the shape of the dose curve; as a rule, active = well fitted curve in the direction sought with a large enough effect; inconclusive = small, poorly fitted or top-dose-only effect, or another doubt; inactive = no such curve, though single readings can be large; an effect the other way counts as inactive or inconclusive. Potency is read from the fitted curve at half-maximal effect.
SMILES,Sfp PPTase inh,G9a block,Glioma ERSR ind,VDR inh,12-LOX inh
CCc1c(C)sc(NC(=O)C2CCCO2)c1C#N (stereo not given),22µM*,8.9µM*,2%,?,?
O=C(c1ccccc1)N1N=C(c2ccc(F)cc2)CC1(O)C(F)(F)F (stereo not given),-1%,?,1%,-6%,7%
CCc1cccc(C)c1NC(=O)CNCc1ccccc1,-13%,18µM*,-2%,-12%,-13%
CCOC(=O)C1=C(C)N(CCCC(=O)O)C(=O)NC1c1ccccc1Cl (stereo not given),.,.,12%,1%,10%
S=C(NCCSc1ccc(Cl)cc1)Nc1ccc(Nc2ccccc2)cc1,.,.,.,.,35µM*
NC(=O)c1c(NC(=O)CCCn2cnc([N+](=O)[O-])n2)sc2c1CCCC2,7.9µM*,2.8µM*,-2%,45µM*,40µM*
COc1ccc(-c2cc(=S)ss2)cc1,2%,?,-3%,40µM*,18µM*!
Cc1cc2ccccc2c(=O)n1CC(=O)N1CCN(c2cccc(Cl)c2)CC1,-3%,-23%[2.33 µM],-1%,-8%,3%
COc1ccc(-c2ccc(OC)cc2)cc1,-10%,0%[59 µM],-5%,-2%,0%
CCOC(=O)N1CCN(Cc2nc3ccc([N+](=O)[O-])cc3c(=O)n2-c2ccccc2F)CC1,-26%,79µM*,-2%,-13%,.
O=C(OC1Cc2c(O)cc(O)cc2OC1c1cc(O)c(O)c(O)c1-c1c(C2Oc3cc(O)cc(O)c3CC2O)cc(O)c(O)c1O)c1cc(O)c(O)c(O)c1 (stereo not given),40µM*,.,-5%,-14%,.
CC(C)C[C@@H]1N[C@H](C(=O)NCCOc2ccccc2)Cc2cn(C)c3cccc1c23,.,.,.,.,35%[176 µM]
COc1ccc(Br)cc1CNc1ccc2[nH]c(=O)[nH]c2c1,-9%,?,-3%,16%,5%
Cc1ccc(C(=O)CCS(=O)(=O)c2ccc(F)cc2)cc1,2%,32µM*,-17%,25µM*,?
Cc1cnn(CCC(=O)NNC(=S)Nc2ccccc2)c1,-9%,-3%[59 µM],2%,16%,24%
CC(C)(C)c1ccc(Cc2n[nH]c(=S)[nH]c2=O)cc1,18%,23%[2.33 µM],-4%,-8%,16µM*
Cc1cc2cc3c(cc2nc1SCC(=O)Nc1nc(C)c(C)s1)OCO3,25µM*,7%[59 µM],-5%,4%,0%
O=C(O)/C(=C/c1cccc(OCc2ccccc2)c1)c1cccs1,.,.,.,.,13%
CCC1(c2ccc(Cl)cc2)NC(=S)N(c2ccc(C)c(C)c2)N1 (stereo not given),-10%,18µM*,3%,?,?
Cc1ccc(-c2c(C(=O)Nc3ccccc3C)c(C)[nH]c(=S)c2C#N)o1,2.8µM*,-130%,-2%,5%,?
O=C(/C=C/c1ccccc1)NCc1ccc2c(c1)OCO2,15%,22%,1%,26%,0%
O=C(N/N=C/c1ccco1)Nc1ccccc1,5%,79µM*,-3%,-10%,-5%
Cc1ccc(S(=O)(=O)Nc2nc3ccccc3nc2NC2CCCCC2)cc1,.,.,.,.,-19%
COc1ccc(-c2cc(C(=O)Nc3c(Cl)cc(Cl)cc3Cl)c3ccccc3n2)cc1OC,?,-5%[59 µM],3%,-1%,-27%
Cc1ccc(C)c(NC(=O)C2CC3CCC2C3)c1 (stereo not given),7%,.,4%,-12%,-16%
SMILES,Sfp PPTase inh,G9a block,Glioma ERSR ind,VDR inh,12-LOX inh
COc1ccc(OC)c(C(=O)COC(=O)COc2cccc(Cl)c2)c1,.,.,.,.,11%
O=C1Cc2ccccc2Sc2cc(OCCCN3CCCCC3)ccc21,-4%,?,-4%,0%,?
CCOC(=O)N1CCN(c2ccc(O)cc2)CC1,?,2.8µM*,-3%,-17%,?
CC1=NN(C(N)=S)C(=O)C1N=Nc1c(Cl)cc([N+](=O)[O-])cc1Cl (stereo not given),-1%,25µM*,-1%,?,?
COc1cc(C(=O)Nc2ccc3c(c2)nc(CN2CCC(C)CC2)n3C(C)C)cc(OC)c1OC,.,.,.,.,-12%
CN1CCOC(CNCc2cnc(C(C)(C)C)s2)C1 (stereo not given),.,.,.,.,23%

# High-throughput results from PubChem BioAssay.
